A selection: hits, their analogues and other compounds. The true share with any hit is near 11%.
PLK1 PBD block = inhibitors of human PLK1 polo-box domain binding; 360,000 compounds, 2.8% hits; Potency, µM, usual class: inhibitors; AID 720504; Plk1 PBD binding of FITC phosphopeptide, fluorescence polarization; P53350; note: series mostly up to about 57 µM; nearly all actives have a fitted effect of over 65% in size
HP1b chromo inh = blocks HP1-beta chromodomain binding to methylated histone tails | AID 540317 | AlphaScreen HP1-beta / biotin-H3K9me3 peptide binding | Potency, µM (doses to about 114 µM), most hits filed as inhibitors | 390,000 compounds, 0.56% hits; note: nearly all actives have a fitted effect of over 70% in size
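HP1-beta protein (50 nM final) preincubated 30 min at room temperature with biotinylated H3(1-18)K9me3 peptide (50 nM) in PBS pH 7.4, 0.01% Tween-20, then compound added for 30 min. AlphaScreen streptavidin donor/nickel chelate acceptor beads (10 ug/mL final), 30 min dark, luminescence read.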
G9a block = G9a (human) methyltransferase inhibition; 350,000 compounds, 8.8% hits; Potency, µM (series often up to 102 µM), usual class: inhibitors; AID 504332; G9a H3K9 monomethylation, AlphaScreen, 2 h; Q96KQ7; note: nearly all actives have a fitted effect of over 75% in size
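Chemiluminescent proximity detection of H3K9 monomethylation, read after 10 min bead incubation in the dark. Reaction: 20 nM G9a, 500 nM biotin-H3K9 peptide, 20 uM SAM cofactor, 2 h, room temperature, following 15 min enzyme-compound preincubation.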
BAZ2B block = inhibitors of human BAZ2B bromodomain; Q9UIF8; AlphaScreen BAZ2B-H3K14Ac peptide displacement; Potency, µM (top dose mostly 114 µM), actives largely listed as inhibitors; 360,000 compounds, 4.4% hits; AID 504333; note: nearly all actives have a fitted effect of over 60% in size
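Compounds, titrated to a top concentration of 110 uM, were incubated 30 min at room temperature with preformed BAZ2B/acetyl-K14 H3 peptide complex (50 nM each). Proximity signal was measured by AlphaScreen after 20 min with beads.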
JMJD2A Tudor inh = inhibitors of human JMJD2A Tudor domain | O75164 | AlphaScreen JMJD2A-Tudor / H3K4me3 peptide binding | Potency, µM (highest dose often 114 µM), usual class: inhibitors | 390,000 compounds, 4.4% hits; note: nearly all actives have a fitted effect of over 50% in size
Target sequence (O75164 whole entry, looked up, the tested form may be a part): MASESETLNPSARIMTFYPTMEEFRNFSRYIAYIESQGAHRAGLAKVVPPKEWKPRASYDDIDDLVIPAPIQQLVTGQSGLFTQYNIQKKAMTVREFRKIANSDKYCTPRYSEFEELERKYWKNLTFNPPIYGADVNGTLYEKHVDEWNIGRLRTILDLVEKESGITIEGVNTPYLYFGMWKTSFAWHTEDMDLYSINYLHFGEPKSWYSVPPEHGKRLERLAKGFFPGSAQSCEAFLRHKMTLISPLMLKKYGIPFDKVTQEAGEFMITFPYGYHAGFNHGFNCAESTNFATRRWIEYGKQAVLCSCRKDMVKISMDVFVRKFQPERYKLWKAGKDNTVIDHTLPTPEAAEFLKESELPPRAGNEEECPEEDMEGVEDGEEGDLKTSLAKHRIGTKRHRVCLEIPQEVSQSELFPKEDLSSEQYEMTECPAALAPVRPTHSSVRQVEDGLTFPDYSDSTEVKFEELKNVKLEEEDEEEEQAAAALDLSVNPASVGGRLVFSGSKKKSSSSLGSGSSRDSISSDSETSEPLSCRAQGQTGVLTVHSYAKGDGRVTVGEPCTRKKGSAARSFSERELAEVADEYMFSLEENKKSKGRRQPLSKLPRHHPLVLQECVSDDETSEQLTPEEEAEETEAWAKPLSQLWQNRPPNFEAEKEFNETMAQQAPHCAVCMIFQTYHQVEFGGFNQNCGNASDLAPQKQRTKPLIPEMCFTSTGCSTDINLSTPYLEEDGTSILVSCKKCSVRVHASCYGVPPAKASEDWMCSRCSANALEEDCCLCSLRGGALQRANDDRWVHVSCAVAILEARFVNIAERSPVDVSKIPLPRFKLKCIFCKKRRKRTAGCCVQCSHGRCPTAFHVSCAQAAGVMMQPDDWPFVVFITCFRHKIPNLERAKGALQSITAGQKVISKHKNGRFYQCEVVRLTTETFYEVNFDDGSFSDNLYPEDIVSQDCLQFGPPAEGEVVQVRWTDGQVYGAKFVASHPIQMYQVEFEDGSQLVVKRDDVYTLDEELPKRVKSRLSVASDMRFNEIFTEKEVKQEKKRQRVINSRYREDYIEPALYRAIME
VDR inhibitor = vitamin D3 receptor (human) inhibition; AID 504847; 400,000 compounds, 0.93% hits; VDR-SRC2-3 peptide fluorescence polarization, 2 h; Potency, µM, most hits filed as inhibitors
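Fluorescence polarization assay measuring small-molecule disruption of VDR binding to the coregulator peptide SRC2-3. Compounds were pin-transferred (23 nl) into the reagent mix and incubated 2 h at room temperature before reading.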
Each line names hits and unclear results; the compound was inactive in the other large screens. Calls come from the whole dose curve; as a rule, active = well fitted curve in the direction sought with a large enough effect; inconclusive = small, poorly fitted or top-dose-only effect, or another doubt; inactive = no such curve, though single readings can be large; an effect the other way counts as inactive or inconclusive.

Cc1cc(=O)n2nc(N3CCCC(C(=O)NCc4ccco4)C3)sc2n1 (stereo not given)	none
CCc1c(C)sc(NC(=O)c2cc(-c3ccc(OC)c(OC)c3)on2)c1C#N	HP1b chromo inh inconclusive, G9a block 7.94µM
CCOc1ccccc1NC(=O)CSc1nc2ccccc2c(=O)n1CC1CCCO1 (stereo not given)	PLK1 PBD block inconclusive, G9a block 4.5µM
COC(=O)N/N=C(C)\C=C\c1ccco1	G9a block inconclusive
Cc1c(C(=O)c2ccccc2)c2ccccn2c1CCC#N	G9a block inconclusive
CCc1ccc(C2c3c(oc4ccc(C)cc4c3=O)C(=O)N2c2nc(C)c(C)s2)cc1 (stereo not given)	none (no result: PLK1 PBD block)
Nc1c(C(=O)N/N=C/c2ccc(Cl)cc2)cnn1-c1ccccc1	none
CCN(C(C)=O)c1ccc(Oc2nc(OC)cc(OC)n2)cc1	none
CC(CC(=O)Nc1ccccc1)NCCCN1CCCC1=O (stereo not given)	HP1b chromo inh 79µM, G9a block 8.9µM, BAZ2B block 50µM, JMJD2A Tudor inh 0.71µM
COc1ccc(C2C(C(=O)c3ccco3)=C(O)C(=O)N2CCCn2ccnc2)c(OC)c1 (stereo not given)	G9a block 50.1µM, BAZ2B block 56.2µM, JMJD2A Tudor inh 28.2µM
CC1CCN(C(c2ccc(N(C)C)cc2)c2nnnn2C(C)(C)C)CC1 (stereo not given)	HP1b chromo inh inconclusive, G9a block inconclusive, BAZ2B block 50.1µM, JMJD2A Tudor inh 56.2µM, VDR inhibitor 50.1µM
CN1Cc2cc(C(=O)c3cc(Cl)cc(CSc4ncccn4)c3O)cnc2NC1=O	G9a block 50.1µM (no result: PLK1 PBD block, HP1b chromo inh, JMJD2A Tudor inh, VDR inhibitor)
O=C(NCCc1ccc2c(c1)OCCO2)c1cc(S(=O)(=O)N2CCCC2)ccc1Cl	G9a block 39.8µM
CCc1c(C)sc(NC(=O)c2cc(-c3cccc(Cl)c3)on2)c1C#N	G9a block 3.16µM, VDR inhibitor inconclusive (no result: PLK1 PBD block)
CCOc1ccc(NC(=O)Cc2coc3ccc(C)cc23)cc1	none (no result: PLK1 PBD block)
CCS(=O)(=O)Nc1ccc(C(=O)CC2(O)C(=O)Nc3ccc(Br)cc32)cc1 (stereo not given)	PLK1 PBD block 21.2µM
O=C(CSc1ncc(-c2ccccc2)n1CC1CCCO1)N1CCCCC1 (stereo not given)	none
O=C(CNC(=O)N1CC(=O)Nc2ccccc21)Nc1cccc(F)c1	none
Cc1ccc(S(C)(=O)=N/C=C2\C(=O)c3sccc3N(C)S2(=O)=O)cc1 (stereo not given)	PLK1 PBD block inconclusive
Oc1c(N=Nc2ccccc2)sc2ccccc12	BAZ2B block 2µM, JMJD2A Tudor inh inconclusive (no result: G9a block)
CCCCN1CCCC1C(=O)Nc1c(C)cc(C)cc1C (stereo not given)	none (no result: PLK1 PBD block, HP1b chromo inh, BAZ2B block, JMJD2A Tudor inh)
COCCn1nnnc1C(c1cccs1)N1CCN(c2cc(C)ccc2C)CC1 (stereo not given)	JMJD2A Tudor inh 79µM
O=C1C2C(c3ccccc3)CC=CC2C(c2cccc([N+](=O)[O-])c2)N1Cc1ccccc1 (stereo not given)	none (no result: PLK1 PBD block, G9a block, BAZ2B block)
CC(C)=C1C2C=CC1C1C(=O)N(c3ccc4c(c3)OCO4)C(=O)C21 (stereo not given)	G9a block 10µM
Cn1cc(Cl)c(C(=O)Nc2nccs2)n1	none
COc1ccc(C(=O)c2no[n+]([O-])c2C(=O)c2ccc(OC)cc2)cc1	PLK1 PBD block inconclusive, G9a block 8.9µM, JMJD2A Tudor inh inconclusive, VDR inhibitor inconclusive
Cc1ccc(NC(=O)c2cc(-c3ccc4c(c3)OCO4)on2)cc1	none
COc1cc(S(=O)(=O)N2CCOCC2)cc(C(=O)OCC(=O)NC2CCCCC2)c1OC	none
CCN(CC)c1ccc(NC(=O)CN2CCN(c3ccccc3OC)CC2)cc1	G9a block inconclusive, BAZ2B block 35.5µM, JMJD2A Tudor inh 44.7µM (no result: PLK1 PBD block)
O=C(Nc1ccc2oc(-c3ccc4ccccc4c3)nc2c1)c1cc(Cl)ccc1Cl	none (no result: PLK1 PBD block)
Cc1ccccc1Nc1c(-c2ccc(N3CCOCC3)cc2)nc2ccc(Br)cn12	HP1b chromo inh inconclusive, G9a block 7.1µM, BAZ2B block inconclusive, JMJD2A Tudor inh inconclusive (no result: PLK1 PBD block)
Cc1ccc(CN2CCN(/N=C/c3sccc3C)CC2)c(C)c1	HP1b chromo inh inconclusive, G9a block 44.7µM, BAZ2B block 28.2µM, JMJD2A Tudor inh 22.4µM
Cc1ccccc1Nc1c(-c2cccnc2)nc2cccc(C)n12	BAZ2B block inconclusive
Cc1cc(Nc2ccc(Br)c(C)c2)n2nc(C)nc2n1	PLK1 PBD block 29.9µM, JMJD2A Tudor inh inconclusive, VDR inhibitor inconclusive
CCCC1=NN(c2ccc([N+](=O)[O-])cc2)C(=O)/C1=C/N(C)C	none
COc1cc(/C=C/C(=O)Nc2nnc(C(C)(C)C)s2)cc(OC)c1OC	PLK1 PBD block 23.8µM, HP1b chromo inh inconclusive, G9a block 4.47µM
Cc1ccc(C(=O)c2oc3ccccc3c2NC(=O)COc2ccc(C(C)C)cc2)cc1	none (no result: PLK1 PBD block)
CCCCOc1ccc(CNC(=O)Cc2ccc(NC(=O)N3CCCCc4ccccc43)cc2)cc1	JMJD2A Tudor inh 79µM (no result: PLK1 PBD block)
O=C(Nc1ccccc1C(F)(F)F)c1cnccn1	none
Cc1ccccc1OCCOC(=O)c1c(-c2ccccc2)noc1C	none
CC(C)c1nc2n(n1)C1(CCCCC1)[C@@H]1CCCC[C@@H]1N2	none (no result: PLK1 PBD block)
CCC(=O)NC(=S)NNC(=O)c1ccc(NC(=O)c2ccccc2)cc1	G9a block 7.1µM, JMJD2A Tudor inh inconclusive, VDR inhibitor inconclusive
COc1c(C)cc(C(O)c2ncc(-c3ccccc3C(F)(F)F)[nH]2)cc1C (stereo not given)	none (no result: HP1b chromo inh, G9a block, BAZ2B block, JMJD2A Tudor inh, VDR inhibitor)
O=c1c(C(c2ccc(Cl)cc2)c2c(O)nc3n(c2=O)CCS3)c(O)nc2n1CCS2	PLK1 PBD block 26.7µM, VDR inhibitor inconclusive
CCCC1=C(C(=O)OCC)C(c2cc(Cl)cc(OC)c2OCC(=O)OCC)NC(=O)N1 (stereo not given)	PLK1 PBD block 30µM
O=S(=O)(c1ccc(Br)s1)N1CCC2(CC1)OCCO2	none
CCCC(=O)Nc1nc2ccc(OC)cc2s1	none
CCOC(=O)c1cnc2c(cnn2CC)c1NN=C(C)C	G9a block 30µM, VDR inhibitor inconclusive (no result: PLK1 PBD block, HP1b chromo inh, BAZ2B block, JMJD2A Tudor inh)
CCOC(=O)c1[nH]c(C)c(C(=O)OCc2ccccc2F)c1C	none
